Structures can show the parent of a compound that is named as a salt.
What was measured:
RIVA [1] = test: growth inhibition by drug plus 177Lu-lilotomab satetraxetan (1 - RLU/untreated control) (fraction); higher = stronger inhibition; conditions: 177Lu-lilotomab satetraxetan 0.5 ug/ml
Summary of the method: (§1)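 Compound doses on the pre-printed Selleck Cambridge Cancer Compound library plates were 10/100 nM for RIVA cells and 10/1,000 nM for U-2932 cells, seeded at 3,000 cells/well. Before seeding, cells were washed after 18 h with or without a radiolabelled anti-CD37 antibody conjugate (~600 MBq/mg; 0.5 µg/ml RIVA, 1 µg/ml U-2932). Growth inhibition was derived from RealTime-Glo luminescence relative to untreated no-drug control wells. Readings were taken daily starting on day 3, each after 1 h at 37°C, and each well's RLU was divided by the mean of 48 such wells per plate and subtracted from 1.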

U-2932 [2] = test: growth inhibition by drug alone (1 - RLU/untreated control) (fraction); higher = stronger inhibition; conditions: 177Lu-lilotomab satetraxetan 0 ug/ml
Summary of the method: as §1

RIVA [3] = test: as above; conditions: 177Lu-lilotomab satetraxetan 0 ug/ml
Summary of the method: as §1

U-2932 [4] = test: growth inhibition by drug plus 177Lu-lilotomab satetraxetan (1 - RLU/untreated control) (fraction); higher = stronger inhibition; conditions: 177Lu-lilotomab satetraxetan 1 ug/ml
Summary of the method: as §1

SMILES	growth inhibition by drug plus 177Lu-lilotomab satetraxetan (RIVA [1]; 100 nM, time (day): 5)	growth inhibition by drug plus 177Lu-lilotomab satetraxetan (RIVA [1]; 100 nM, time (day): 6)	growth inhibition by drug alone (U-2932 [2]; 10 nM, time (day): 3)	growth inhibition by drug alone (U-2932 [2]; 10 nM, time (day): 4)	growth inhibition by drug alone (U-2932 [2]; 10 nM, time (day): 5)	growth inhibition by drug alone (U-2932 [2]; 10 nM, time (day): 6)	growth inhibition by drug alone (U-2932 [2]; 1000 nM, time (day): 3)	growth inhibition by drug alone (U-2932 [2]; 1000 nM, time (day): 4)	growth inhibition by drug alone (U-2932 [2]; 1000 nM, time (day): 5)	growth inhibition by drug alone (U-2932 [2]; 1000 nM, time (day): 6)	growth inhibition by drug alone (RIVA [3]; 10 nM, time (day): 3)	growth inhibition by drug alone (RIVA [3]; 10 nM, time (day): 4)	growth inhibition by drug alone (RIVA [3]; 10 nM, time (day): 5)	growth inhibition by drug alone (RIVA [3]; 10 nM, time (day): 6)	growth inhibition by drug alone (RIVA [3]; 100 nM, time (day): 3)	growth inhibition by drug alone (RIVA [3]; 100 nM, time (day): 4)	growth inhibition by drug alone (RIVA [3]; 100 nM, time (day): 5)	growth inhibition by drug alone (RIVA [3]; 100 nM, time (day): 6)	growth inhibition by drug plus 177Lu-lilotomab satetraxetan (U-2932 [4]; 10 nM, time (day): 3)	growth inhibition by drug plus 177Lu-lilotomab satetraxetan (U-2932 [4]; 10 nM, time (day): 4)	growth inhibition by drug plus 177Lu-lilotomab satetraxetan (U-2932 [4]; 10 nM, time (day): 5)	growth inhibition by drug plus 177Lu-lilotomab satetraxetan (U-2932 [4]; 10 nM, time (day): 6)	growth inhibition by drug plus 177Lu-lilotomab satetraxetan (U-2932 [4]; 1000 nM, time (day): 3)	growth inhibition by drug plus 177Lu-lilotomab satetraxetan (U-2932 [4]; 1000 nM, time (day): 4)	growth inhibition by drug plus 177Lu-lilotomab satetraxetan (U-2932 [4]; 1000 nM, time (day): 5)	growth inhibition by drug plus 177Lu-lilotomab satetraxetan (U-2932 [4]; 1000 nM, time (day): 6)	growth inhibition by drug plus 177Lu-lilotomab satetraxetan (RIVA [1]; 10 nM, time (day): 3)	growth inhibition by drug plus 177Lu-lilotomab satetraxetan (RIVA [1]; 10 nM, time (day): 4)	growth inhibition by drug plus 177Lu-lilotomab satetraxetan (RIVA [1]; 10 nM, time (day): 5)	growth inhibition by drug plus 177Lu-lilotomab satetraxetan (RIVA [1]; 10 nM, time (day): 6)	growth inhibition by drug plus 177Lu-lilotomab satetraxetan (RIVA [1]; 100 nM, time (day): 3)	growth inhibition by drug plus 177Lu-lilotomab satetraxetan (RIVA [1]; 100 nM, time (day): 4)
O=c1cc(-c2cccc3c2Sc2ccccc2S3)oc(N2CCOCC2)c1	0.405	0.382																														
OCCn1cc(-c2cnc3nnn(Cc4ccc5ncccc5c4)c3n2)cn1	0.467	0.46	0.0403	0.00489	-0.0584	-0.156	-0.178	-0.0659	-0.175	-0.214	0.0383	0.00592	-0.0414	-0.165	-0.319	-0.278	-0.299	-0.402	-0.0346	0.043	0.0857	0.105	0.0296	0.08	0.0788	0.176	0.521	0.575	0.599	0.603	0.384	0.474
CCC[C@H](NC(=O)/C(C#N)=C/c1cccc(Br)n1)c1ccccc1	0.465	0.478	0.109	0.0652	-0.0661	-0.128	0.0251	0.0639	-0.0194	-0.182	-0.0156	-0.0305	-0.179	-0.663	-0.455	-0.31	-0.323	-0.514	0.0639	0.1	0.129	0.098	0.0285	0.0599	0.115	0.183	0.529	0.596	0.601	0.61	0.35	0.448
COc1cc2nccc(Oc3ccc(NC(=O)C4(C(=O)Nc5ccc(F)cc5)CC4)cc3)c2cc1OC [XL-184 free base (Cabozantinib)]	0.529	0.532	0.15	0.0841	-0.102	-0.0896	0.0853	0.105	0.037	-0.036	0.0104	0.0385	-0.0535	-0.315	-0.233	-0.0966	-0.104	-0.224	0.0398	0.083	0.153	0.164	0.112	0.177	0.224	0.337	0.545	0.613	0.621	0.628	0.445	0.52
C[C@@H](Oc1cc(-c2cnn(C3CCNCC3)c2)cnc1N)c1c(Cl)ccc(F)c1Cl	0.532	0.543	0.0921	0.0793	0.115	-0.0753	0.154	0.193	0.301	0.419	0.00835	0.0307	-0.0637	-0.409	-0.398	-0.211	-0.28	-0.62	0.0291	0.0614	0.116	0.192	0.115	0.223	0.397	0.566	0.466	0.573	0.592	0.61	0.405	0.523
C=CC[C@@H]1/C=C(\C)C[C@H](C)C[C@H](OC)[C@H]2O[C@@](O)(C(=O)C(=O)N3CCCC[C@H]3C(=O)O[C@H](/C(C)=C/[C@@H]3CC[C@@H](O)[C@H](OC)C3)[C@H](C)[C@@H](O)CC1=O)[C@H](C)C[C@@H]2OC [FK-506 (Tacrolimus)]	0.89	0.913	0.267	0.364	0.442	0.532	0.227	0.39	0.449	0.553	0.737	0.636	0.618	0.602	0.867	0.796	0.777	0.783	0.323	0.406	0.478	0.594	0.206	0.367	0.459	0.574	0.801	0.806	0.834	0.875	0.87	0.859
Cc1cnc(-c2cnc(NCCNc3ccc(C#N)cn3)nc2-c2ccc(Cl)cc2Cl)[nH]1	0.536	0.541	0.154	0.101	0.0269	-0.034	0.119	0.0751	-0.139	-0.197	0.0622	0.0911	0.0352	-0.132	-0.000657	0.0178	-0.0435	-0.16	0.0605	0.123	0.113	0.204	0.0116	0.0464	0.0105	0.0661	0.532	0.598	0.613	0.613	0.455	0.536
Cn1cc(-c2ccc3nnc(C(F)(F)c4ccc5ncccc5c4)n3n2)cn1	0.428	0.429	-0.0908	-0.108	-0.0614	-0.0112	-0.151	-0.112	-0.0976	0.0327	-0.216	-0.252	-0.259	-0.266	-0.157	-0.252	-0.203	-0.226	-0.0849	-0.0323	0.0158	0.0612	-0.131	-0.0707	-0.0177	0.142	0.285	0.449	0.457	0.453	0.342	0.401
O=C1CN2Cc3c(ccc(Cl)c3Cl)N=C2N1 [Anagrelide hydrochloride]	0.579	0.558	0.1	0.0554	-0.0277	-0.0568	0.0693	0.0958	0.0817	0.0377	0.16	0.111	0.0638	-0.0807	0.214	0.214	0.119	0.0727	0.101	0.119	0.141	0.272	0.0494	0.088	0.102	0.224	0.579	0.615	0.628	0.641	0.541	0.572
COc1ccccc1OCC(O)CN1CCN(CC(=O)Nc2c(C)cccc2C)CC1 (stereo not given) [Ranolazine (Ranexa)]	0.446	0.418	0.0363	0.0222	-0.0749	-0.119	-0.0415	-0.0106	-0.0786	-0.23	0.0348	-0.0338	-0.102	-0.328	-0.11	-0.146	-0.161	-0.223	-0.0197	0.00637	0.00274	0.118	-0.0847	8.82e-05	-0.0142	-0.000571	0.412	0.527	0.544	0.551	0.294	0.438
N#Cc1ccc(NC(=O)Nc2ccccc2Br)c2n[nH]nc12	0.544	0.542	0.122	0.0624	-0.115	-0.0627	0.0674	0.0714	-0.0804	-0.0945	-0.0525	0.00855	-0.101	-0.43	-0.383	-0.198	-0.264	-0.513	0.0243	0.065	0.134	0.142	0.0797	0.0995	0.138	0.218	0.534	0.601	0.605	0.619	0.463	0.528
O=c1oc2c(O)c(O)cc3c(=O)oc4c(O)c(O)cc1c4c23 [Ellagic acid]	0.402	0.388	-0.0386	-0.0333	-0.0157	0.0286	-0.0768	-0.0331	-0.0763	-0.143	-0.12	-0.115	-0.166	-0.332	-0.107	-0.127	-0.152	-0.219	-0.0253	-0.00558	0.0162	0.137	-0.104	-0.00651	0.0116	0.067	0.371	0.481	0.517	0.531	0.323	0.399
CN(CCOc1ccc(CC2SC(=O)NC2=O)cc1)c1ccccn1 (stereo not given) [Rosiglitazone (Avandia)]	0.532	0.523	0.068	0.0368	-0.0298	-0.117	-0.0124	0.0197	-0.0667	-0.236	-0.0381	-0.0305	-0.0979	-0.42	-0.131	-0.086	-0.0959	-0.219	-0.0122	0.00577	0.0405	0.0655	-0.0752	0.0366	0.0101	0.078	0.409	0.548	0.564	0.587	0.382	0.504
CC(C)c1onc(-c2c(Cl)cccc2Cl)c1COc1ccc(/C=C/c2cccc(C(=O)O)c2)c(Cl)c1	0.554	0.538	0.0964	0.0881	0.0536	0.0511	-0.008	0.0242	-0.0241	-0.208	0.157	0.0681	0.0301	-0.185	0.0922	0.0619	0.0293	-0.0245	0.0329	0.0686	0.0726	0.0791	-0.0283	0.0526	0.0247	0.0113	0.473	0.542	0.562	0.583	0.522	0.552
O=C1NC(=O)/C(=C\c2cccc(C(F)(F)F)c2)S1	0.458	0.45	-0.0629	-0.0752	-0.145	-0.158	-0.0663	-0.0763	-0.118	-0.219	-0.238	-0.269	-0.325	-0.41	-0.524	-0.503	-0.514	-0.584	-0.0851	-0.0351	0.0122	0.101	-0.0652	-0.0183	0.0099	0.134	0.418	0.47	0.492	0.508	0.391	0.456
